Results filed as inconclusive are left out. Activity calls are given as the source filed them. Unless noted, calls come from the whole dose curve.
Tests used:
[1] = target: Nuclear receptor subfamily 1 group I member 3 (Homo sapiens) (UniProt Q14994); assay: qHTS assay to identify small molecule agonists of the constitutive androstane receptor (CAR) signaling pathway (AID 1224839; active = well fitted activation curve with a large enough effect in the repeat runs;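 note: HepG2 cells stably carrying human CAR and a CYP2B6 luciferase reporter; series mostly up to about 92 µM; nearly all actives have a fitted effect of over 15% in size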)
Chain of Nuclear receptor subfamily 1 group I member 3 (Homo sapiens) (Q14994 whole entry, looked up): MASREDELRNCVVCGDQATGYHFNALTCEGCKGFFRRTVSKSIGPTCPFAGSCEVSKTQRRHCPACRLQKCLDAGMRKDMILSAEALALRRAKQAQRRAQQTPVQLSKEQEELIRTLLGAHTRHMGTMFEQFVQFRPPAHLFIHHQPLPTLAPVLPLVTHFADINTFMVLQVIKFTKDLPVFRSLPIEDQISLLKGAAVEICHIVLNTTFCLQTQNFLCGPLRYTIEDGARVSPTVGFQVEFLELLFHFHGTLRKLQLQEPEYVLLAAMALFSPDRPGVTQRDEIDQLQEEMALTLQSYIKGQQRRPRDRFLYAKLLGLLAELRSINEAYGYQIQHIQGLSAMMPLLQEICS
Outline: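 HepG2-CYP2B6-hCAR cells, 2500/well, 4 h pre-incubation; compounds 15 conc.; PK11195 0.75 uM final; 24 h, 37 C/5% CO2; ONE-Glo luciferase read.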

[2] = qHTS assay to identify small molecule antagonists of the estrogen related receptor signaling pathway with the pleiotropic PPARgamma coactivator (PGC) from Tox21 10K library - cell viability counter screen (AID 1224840; active = well fitted cell-killing curve with a large enough effect in the repeat runs, not every such curve was filed as active; note: nearly all actives have a fitted effect of over 40% in size)
Outline: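 Fluorescence read-out of CellTiter-Fluor viability reagent, added after cells had been exposed to compound in DMSO for 17.5 h at 37 C; 30 min development at 37 C/5% CO2. Cells: PGC/ERR line, 2,000/well.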

[3] = target: Thyrotropin receptor (Homo sapiens) (UniProt P16473); assay: qHTS assay to identify small molecule agonists of the thyroid stimulating hormone receptor (TSHR) signaling pathway (AID 1224843); note: nearly all actives have a fitted effect of over 45% in size
Chain of Thyrotropin receptor (Homo sapiens) (P16473 whole entry, looked up): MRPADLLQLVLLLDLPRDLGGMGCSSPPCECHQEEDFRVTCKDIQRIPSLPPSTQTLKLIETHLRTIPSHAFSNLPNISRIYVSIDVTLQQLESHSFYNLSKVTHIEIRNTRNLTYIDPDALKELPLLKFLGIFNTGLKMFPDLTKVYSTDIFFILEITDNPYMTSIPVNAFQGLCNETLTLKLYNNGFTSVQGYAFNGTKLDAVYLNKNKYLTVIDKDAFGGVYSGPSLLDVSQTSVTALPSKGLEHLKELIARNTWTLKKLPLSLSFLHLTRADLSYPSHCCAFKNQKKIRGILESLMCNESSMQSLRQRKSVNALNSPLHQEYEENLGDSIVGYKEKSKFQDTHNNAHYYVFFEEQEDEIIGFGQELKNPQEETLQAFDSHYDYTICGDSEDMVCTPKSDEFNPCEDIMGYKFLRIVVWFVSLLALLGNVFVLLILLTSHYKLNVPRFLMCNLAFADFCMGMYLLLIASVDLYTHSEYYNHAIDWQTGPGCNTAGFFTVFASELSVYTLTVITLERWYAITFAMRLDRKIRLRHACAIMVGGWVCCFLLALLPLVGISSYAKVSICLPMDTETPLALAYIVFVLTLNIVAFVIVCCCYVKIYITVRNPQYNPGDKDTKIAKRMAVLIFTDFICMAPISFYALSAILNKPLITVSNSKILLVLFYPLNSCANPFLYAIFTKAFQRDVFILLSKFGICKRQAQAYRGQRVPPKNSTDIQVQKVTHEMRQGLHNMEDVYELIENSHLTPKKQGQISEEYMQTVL
Outline: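 A cell-based cAMP HTRF format was run in TSHR-transfected HEK293 cells, 800 per well. Treatment: 30 min, room temperature. Detection: 1 h with labelled cAMP and anti-cAMP cryptate. Concentration-response over 15 points, three replicates.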

[4] = qHTS assay to identify small molecule agonists of the hypoxia (HIF-1) signaling pathway - cell viability counter screen (AID 1224844); note: nearly all actives have a fitted effect of over 50% in size
Outline: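 CellTiter-Glo luminescence read-out, 30 min RT, taken in the same wells as the beta-lactamase HRE reporter assay; HRE-bla ME-180 cells, 0.5% dialyzed FBS, 17 hr compound treatment at 37C, 5% CO2.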

[5] = qHTS assay to identify small molecule agonists of H2AX (AID 1224845; active = well fitted activation curve with a large enough effect in the signal ratio in the repeat runs, not every such curve was filed as active; the % refers to the signal ratio)
Outline: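 Phospho-H2AX Ser139 measured by HTRF (ex 320 nm; em 665 and 620 nm) after 24 hr antibody incubation. Compounds, 15 concentrations, 0.76% DMSO, were applied to CHO-K1 cells for 3hr at 37C before lysis.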

[6] = qHTS assay to identify small molecule agonists of the hypoxia (HIF-1) signaling pathway (AID 1224846; active = well fitted activation curve with a large enough effect in the signal ratio in the repeat runs, not every such curve was filed as active; the % refers to the signal ratio)
Outline: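 Beta-lactamase FRET read-out (CCF4-AM substrate) from ME-180 cells carrying an HRE-driven bla reporter, after 17 hrs compound exposure at 37C/5% CO2. Cells were seeded at 2,000 per well in 0.5% dialyzed FBS medium and preincubated 5 hrs.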

[7] = qHTS assay to identify small molecule agonists of H2AX - cell viability counter screen (AID 1224847);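 note: wild-type CHO-K1 cells; top concentration of the series differs between compounds; nearly all actives have a fitted effect of over 30% in size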
Outline: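 Cells plated first: CHO-K1, 1000 per well in 10% FBS medium, incubated overnight at 37C. Then 15-point compound titration added (final DMSO 0.76%) for 3 hr. Finally CellTiter-Glo added and luminescence read.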
% is set by controls: 0 for no effect and ±100 for the full control effect.

CCCC(CC)c1ccccc1 (stereo unspecified)
inactive: Potency [1] | outcome [2] | outcome [3] | outcome [4] | outcome [5] | outcome [6] | outcome [7]

CCOC(CN1CCN(CC(C)C(=O)c2ccccc2)CC1)c1ccccc1 (stereo unspecified)
inactive: activation [1] -1.5% [at 19 µM] | viability change, negative = cytotoxic [2] -2.82% [at 19 µM] | activation [3] -4.32% [at 19 µM] | activity change, negative = cytotoxicity [4] 0.0048% [at 15.8 µM] | activation (H2AX phosphorylation) [5] -1.86% [at 31.6 µM] | activation [6] 1.68% [at 15.8 µM] | activity change, negative = cytotoxicity [7] -1.65% [at 31.6 µM]

CCCCOC(=O)[C@H](C)O
inactive: Potency [1] | outcome [2] | outcome [3] | outcome [4] | outcome [5] | outcome [6] | outcome [7]

CNCCS(=O)(=O)O
inactive: Potency [1] | outcome [2] | outcome [3] | outcome [4] | outcome [5] | outcome [6] | outcome [7]

C=CC(=O)OCC1CCCO1 (stereo unspecified)
inactive: Potency [1] | outcome [2] | outcome [3] | outcome [4] | outcome [5] | outcome [6] | outcome [7]

N[C@@H](Cc1ccc(O)cc1)C(=O)O
inactive: activation [1] -2.78% [at 8.39 µM] | viability change, negative = cytotoxic [2] 3.49% [at 8.39 µM] | activation [3] 8.55% [at 8.39 µM] | activity change, negative = cytotoxicity [4] 2.31% [at 6.97 µM] | activation (H2AX phosphorylation) [5] 0.078% [at 14 µM] | activation [6] -0.522% [at 7.01 µM] | activity change, negative = cytotoxicity [7] 5.12% [at 14 µM]

O=C(O)[C@H](O)c1ccccc1
inactive: Potency [1] | outcome [2] | outcome [3] | outcome [4] | outcome [5] | outcome [6] | outcome [7]

CC(=O)O[C@@H]1CC2CCC1(C)C2(C)C (stereo partly specified)
inactive: Potency [1] | outcome [2] | outcome [3] | outcome [4] | outcome [5] | outcome [6] | outcome [7]

COCCc1ccccn1
inactive: Potency [1] | outcome [2] | outcome [3] | outcome [4] | outcome [5] | outcome [6] | outcome [7]

COC(C)(OC)OC
inactive: Potency [1] | outcome [2] | outcome [3] | outcome [4] | outcome [5] | outcome [6] | outcome [7]

CCN1CCCC1CN (stereo unspecified)
inactive: Potency [1] | outcome [2] | outcome [3] | outcome [4] | outcome [5] | outcome [6] | outcome [7]

CC(=O)C1C(=O)C=C(C)OC1=O (stereo unspecified)
inactive: Potency [1] | outcome [2] | outcome [3] | outcome [4] | outcome [5] | outcome [6] | outcome [7]

CN(C)CC/C=C1/c2ccccc2COc2ccc(CC(=O)O)cc21
inactive: Potency [1] | outcome [2] | outcome [3] | outcome [4] | outcome [5] | outcome [6] | outcome [7]

CCCCCCCCCCOC(C)=O
inactive: Potency [1] | outcome [2] | outcome [3] | outcome [4] | outcome [5] | outcome [6] | outcome [7]

NCC1(Cc2noc(=O)[nH]2)CCCCC1
inactive: Potency [1] | outcome [2] | outcome [3] | outcome [4] | outcome [5] | outcome [6] | outcome [7]

CCCCSCCCC
inactive: Potency [1] | outcome [2] | outcome [3] | outcome [4] | outcome [5] | outcome [6] | outcome [7]

OCC1CCC(CO)CC1 (stereo unspecified)
inactive: Potency [1] | outcome [2] | outcome [3] | outcome [4] | outcome [5] | outcome [6] | outcome [7]

N#Cc1cscn1
inactive: Potency [1] | outcome [2] | outcome [3] | outcome [4] | outcome [5] | outcome [6] | outcome [7]

CC(C)c1ccc(C=O)cc1
inactive: Potency [1] | outcome [2] | outcome [3] | outcome [4] | outcome [5] | outcome [6] | outcome [7]

C/C(CC(C)C)=N\O
inactive: Potency [1] | outcome [2] | outcome [3] | outcome [4] | outcome [5] | outcome [6] | outcome [7]

CC(C)OC(=O)CCC(=O)OC(C)C
inactive: Potency [1] | outcome [2] | outcome [3] | outcome [4] | outcome [5] | outcome [6] | outcome [7]

OC1(c2ccc(Cl)cc2)CCNCC1
inactive: Potency [1] | outcome [2] | outcome [3] | outcome [4] | outcome [5] | outcome [6] | outcome [7]

OC1OCCOC1O (stereo unspecified)
inactive: Potency [1] | outcome [2] | outcome [3] | outcome [4] | outcome [5] | outcome [6] | outcome [7]
